{"source": "PubChem BioAssay (NCATS)", "key": {"[1]": {"settings": "Ebola virus entry assay, blue channel fluorescence"}, "[2]": {"settings": "Ebola virus entry assay, green fluorescence channel"}, "[3]": {"settings": "Ebola virus entry assay, blue channel fluorescence", "remark": "listed apart in the source"}, "[4]": {"settings": "Ebola virus entry assay, ratio channel readout"}, "[5]": {"settings": "Ebola virus entry assay, blue channel fluorescence", "remark": "listed apart in the source"}, "[6]": {"settings": "Ebola virus entry assay, green channel fluorescence"}, "[7]": {"assay": "qHTS profiling of the MIPE4 collection as inhibitors of Plasmodium falciparum (HB3) proliferation (AID 743347; call rule not given here;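 also: plate controls were DMSO vehicle wells for no effect and artemisinin wells for full effect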)", "settings": "P. falciparum HB3 in erythrocytes, SYBR Green DNA, 72 h; at 28.5 µM (top of the series) unless noted", "procedure,_shortened": "(§1)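 Parasite DNA was quantified by SYBR Green I fluorescence (ex 485, em 535 nm) after overnight lysis in saponin/Triton buffer at room temperature. Cultures at 0.3% parasitemia and 2.5% hematocrit were first exposed to compound for 72 h at 37 C; signals were normalised to artemisinin (0.29 uM) and vehicle wells.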"}, "[8]": {"assay": "qHTS profiling of the MIPE4 collection as inhibitors of Plasmodium falciparum (DD2) proliferation (AID 743345; call rule not given here)", "settings": "P. falciparum Dd2 in erythrocytes, SYBR Green DNA, 72 h; at 28.5 µM (top of the series) unless noted", "procedure,_shortened": "as §1"}, "[9]": {"settings": "Ebola virus entry assay, ratio channel"}}, "note": "For some of these results: Measured potencies and affinities stand elsewhere. Calls of active or inactive are those of the source.", "data": [{"compound": "CSCC[C@H](NC(=O)[C@H](Cc1ccc(OS(=O)(=O)O)cc1)NC(=O)[C@@H](N)CC(=O)O)C(=O)NCC(=O)N[C@@H](Cc1c[nH]c2ccccc12)C(=O)N[C@@H](CCSC)C(=O)N[C@@H](CC(=O)O)C(=O)N[C@@H](Cc1ccccc1)C(N)=O", "values": [{"measurement": "outcome", "setting": "[1]", "value": "inactive"}, {"measurement": "outcome", "setting": "[2]", "value": "inactive"}, {"measurement": "outcome", "setting": "[3]", "value": "inactive"}]}, {"compound": "COc1cccc2c1C(=O)c1c(O)c3c(c(O)c1C2=O)C[C@@](O)(C(C)=O)C[C@H]3O[C@H]1C[C@H](N)[C@H](O)[C@H](C)O1", "values": [{"measurement": "AC50", "setting": "[1]", "value": "6.31 µM (active)"}, {"measurement": "AC50", "setting": "[4]", "value": "5.63 µM (active)"}]}, {"compound": "CC(O)(P(=O)(O)O)P(=O)(O)O", "values": [{"measurement": "outcome", "setting": "[1]", "value": "inactive"}, {"measurement": "outcome", "setting": "[2]", "value": "inactive"}, {"measurement": "outcome", "setting": "[5]", "value": "inactive"}, {"measurement": "outcome", "setting": "[6]", "value": "inactive"}, {"measurement": "outcome", "setting": "[3]", "value": "inactive"}]}, {"compound": "CCC[C@@H]1C[C@@H](C(=O)N[C@@H]([C@H]2O[C@H](SC)[C@H](O)[C@@H](O)[C@H]2O)[C@H](C)Cl)N(C)C1", "values": [{"measurement": "outcome", "setting": "[1]", "value": "inactive"}, {"measurement": "outcome", "setting": "[2]", "value": "inactive"}, {"measurement": "outcome", "setting": "[4]", "value": "inactive"}, {"measurement": "outcome", "setting": "[3]", "value": "inactive"}]}, {"compound": "Cc1onc(-c2ccccc2)c1C(=O)N[C@@H]1C(=O)N2[C@@H](C(=O)O)C(C)(C)S[C@@H]12", "values": [{"measurement": "growth, % of control", "setting": "[7]", "value": 82.7, "unit": "%"}, {"measurement": "outcome", "setting": "[1]", "value": "inactive"}, {"measurement": "outcome", "setting": "[2]", "value": "inactive"}, {"measurement": "outcome", "setting": "[3]", "value": "inactive"}]}, {"compound": "C[C@](O)(CS(=O)(=O)c1ccc(F)cc1)C(=O)Nc1ccc(C#N)c(C(F)(F)F)c1", "values": [{"measurement": "parasite growth remaining, % of DMSO control (lower = more inhibition)", "setting": "[8]", "value": 93.2, "unit": "%"}, {"measurement": "growth, % of control", "setting": "[7]", "value": 27.8, "unit": "%"}, {"measurement": "outcome", "setting": "[1]", "value": "inactive"}, {"measurement": "outcome", "setting": "[2]", "value": "inactive"}, {"measurement": "outcome", "setting": "[4]", "value": "inactive"}]}, {"compound": "CCOc1cc(CC(=O)N[C@@H](CC(C)C)c2ccccc2N2CCCCC2)ccc1C(=O)O", "values": [{"measurement": "outcome", "setting": "[2]", "value": "inactive"}, {"measurement": "outcome", "setting": "[4]", "value": "inactive"}, {"measurement": "outcome", "setting": "[3]", "value": "inactive"}]}, {"compound": "CC(C)[C@H](N)C(=O)OCC(CO)OCn1cnc2c(=O)[nH]c(N)nc21", "note": "(stereo partly drawn)", "values": [{"measurement": "outcome", "setting": "[1]", "value": "inactive"}, {"measurement": "outcome", "setting": "[2]", "value": "inactive"}, {"measurement": "outcome", "setting": "[4]", "value": "inactive"}, {"measurement": "outcome", "setting": "[3]", "value": "inactive"}]}, {"compound": "OCCN1CCN(CC/C=C2/c3ccccc3Sc3ccc(C(F)(F)F)cc32)CC1", "values": [{"measurement": "AC50", "setting": "[5]", "value": "3.55 µM (active)"}]}, {"compound": "CCCCCN(C)CCC(O)(P(=O)(O)O)P(=O)(O)O", "values": [{"measurement": "outcome", "setting": "[1]", "value": "inactive"}, {"measurement": "outcome", "setting": "[2]", "value": "inactive"}, {"measurement": "outcome", "setting": "[3]", "value": "inactive"}]}, {"compound": "Nc1ccn([C@@H]2CS[C@H](CO)O2)c(=O)n1", "values": [{"measurement": "outcome", "setting": "[2]", "value": "inactive"}, {"measurement": "outcome", "setting": "[4]", "value": "inactive"}, {"measurement": "outcome", "setting": "[3]", "value": "inactive"}]}, {"compound": "O=c1[nH]c(=O)n([C@H]2C[C@H](O)[C@@H](CO)O2)cc1F", "values": [{"measurement": "outcome", "setting": "[2]", "value": "inactive"}, {"measurement": "outcome", "setting": "[5]", "value": "inactive"}, {"measurement": "outcome", "setting": "[9]", "value": "inactive"}, {"measurement": "outcome", "setting": "[6]", "value": "inactive"}, {"measurement": "outcome", "setting": "[3]", "value": "inactive"}]}, {"compound": "O=P(O)(O)C(O)(Cn1ccnc1)P(=O)(O)O", "values": [{"measurement": "parasite growth remaining, % of DMSO control (lower = more inhibition)", "setting": "[8]", "value": "90.7% [at 9.64 µM]"}, {"measurement": "growth, % of control", "setting": "[7]", "value": "72.4% [at 9.64 µM]"}, {"measurement": "outcome", "setting": "[1]", "value": "inactive"}, {"measurement": "outcome", "setting": "[2]", "value": "inactive"}, {"measurement": "outcome", "setting": "[4]", "value": "inactive"}, {"measurement": "outcome", "setting": "[3]", "value": "inactive"}]}, {"compound": "C[C@H](CS)C(=O)N1CCC[C@H]1C(=O)O", "values": [{"measurement": "outcome", "setting": "[1]", "value": "inactive"}, {"measurement": "outcome", "setting": "[4]", "value": "inactive"}, {"measurement": "outcome", "setting": "[5]", "value": "inactive"}, {"measurement": "outcome", "setting": "[9]", "value": "inactive"}, {"measurement": "outcome", "setting": "[6]", "value": "inactive"}, {"measurement": "outcome", "setting": "[3]", "value": "inactive"}]}, {"compound": "CCOC(=O)C1=C[C@@H](OC(CC)CC)[C@H](NC(C)=O)[C@@H](N)C1", "values": [{"measurement": "parasite growth remaining, % of DMSO control (lower = more inhibition)", "setting": "[8]", "value": 97.7, "unit": "%"}, {"measurement": "growth, % of control", "setting": "[7]", "value": 98.6, "unit": "%"}, {"measurement": "outcome", "setting": "[1]", "value": "inactive"}, {"measurement": "outcome", "setting": "[2]", "value": "inactive"}, {"measurement": "outcome", "setting": "[4]", "value": "inactive"}, {"measurement": "outcome", "setting": "[3]", "value": "inactive"}]}, {"compound": "CCCc1nc(C(C)(C)O)c(C(=O)OCc2oc(=O)oc2C)n1Cc1ccc(-c2ccccc2-c2nn[nH]n2)cc1", "values": [{"measurement": "outcome", "setting": "[1]", "value": "inactive"}, {"measurement": "outcome", "setting": "[2]", "value": "inactive"}, {"measurement": "outcome", "setting": "[3]", "value": "inactive"}]}, {"compound": "Nc1nc2[nH]cc(CCc3ccc(C(=O)N[C@@H](CCC(=O)O)C(=O)O)cc3)c2c(=O)[nH]1", "values": [{"measurement": "outcome", "setting": "[2]", "value": "inactive"}, {"measurement": "outcome", "setting": "[4]", "value": "inactive"}, {"measurement": "outcome", "setting": "[3]", "value": "inactive"}]}, {"compound": "N[C@@H](Cc1cc(I)c(Oc2ccc(O)c(I)c2)c(I)c1)C(=O)O", "values": [{"measurement": "outcome", "setting": "[1]", "value": "inactive"}, {"measurement": "outcome", "setting": "[4]", "value": "inactive"}, {"measurement": "outcome", "setting": "[3]", "value": "inactive"}]}, {"compound": "Nc1ccn(C[C@@H](CO)OCP(=O)(O)O)c(=O)n1", "values": [{"measurement": "parasite growth remaining, % of DMSO control (lower = more inhibition)", "setting": "[8]", "value": "103% [at 9.64 µM]"}, {"measurement": "growth, % of control", "setting": "[7]", "value": "81.6% [at 9.64 µM]"}, {"measurement": "outcome", "setting": "[1]", "value": "inactive"}, {"measurement": "outcome", "setting": "[2]", "value": "inactive"}, {"measurement": "outcome", "setting": "[4]", "value": "inactive"}, {"measurement": "outcome", "setting": "[3]", "value": "inactive"}]}, {"compound": "CC(C=CC1=C(C)CCCC1(C)C)=CC=CC(C)=CC(=O)O", "values": [{"measurement": "outcome", "setting": "[1]", "value": "inactive"}, {"measurement": "outcome", "setting": "[4]", "value": "inactive"}, {"measurement": "outcome", "setting": "[3]", "value": "inactive"}]}, {"compound": "O=C1CN=C(c2ccccc2)c2cc([N+](=O)[O-])ccc2N1", "values": [{"measurement": "outcome", "setting": "[2]", "value": "inactive"}, {"measurement": "outcome", "setting": "[4]", "value": "inactive"}, {"measurement": "outcome", "setting": "[5]", "value": "inactive"}, {"measurement": "outcome", "setting": "[9]", "value": "inactive"}, {"measurement": "outcome", "setting": "[6]", "value": "inactive"}, {"measurement": "outcome", "setting": "[3]", "value": "inactive"}]}, {"compound": "NC(=O)CC[C@@H]1NC(=O)[C@H](Cc2ccccc2)NC(=O)[C@H](Cc2ccc(O)cc2)NC(=O)[C@@H](N)CSSC[C@@H](C(=O)N2CCC[C@H]2C(=O)N[C@@H](CCCN=C(N)N)C(=O)NCC(N)=O)NC(=O)[C@H](CC(N)=O)NC1=O", "values": [{"measurement": "outcome", "setting": "[1]", "value": "inactive"}, {"measurement": "outcome", "setting": "[2]", "value": "inactive"}, {"measurement": "outcome", "setting": "[3]", "value": "inactive"}]}, {"compound": "Nc1nc(/C(=C/CC(=O)O)C(=O)N[C@@H]2C(=O)N3C(C(=O)O)=CCS[C@H]23)cs1", "values": [{"measurement": "outcome", "setting": "[2]", "value": "inactive"}, {"measurement": "outcome", "setting": "[4]", "value": "inactive"}, {"measurement": "outcome", "setting": "[3]", "value": "inactive"}]}, {"compound": "CC1(C)S[C@@H]2[C@H](NC(=O)[C@H](N)c3ccc(O)cc3)C(=O)N2[C@H]1C(=O)O", "values": [{"measurement": "outcome", "setting": "[1]", "value": "inactive"}, {"measurement": "outcome", "setting": "[2]", "value": "inactive"}, {"measurement": "outcome", "setting": "[3]", "value": "inactive"}]}, {"compound": "CCC(=O)NCCC1CCc2ccc3c(c21)CCO3", "note": "(stereo not drawn)", "values": [{"measurement": "outcome", "setting": "[1]", "value": "inactive"}, {"measurement": "outcome", "setting": "[2]", "value": "inactive"}, {"measurement": "outcome", "setting": "[4]", "value": "inactive"}, {"measurement": "outcome", "setting": "[3]", "value": "inactive"}]}, {"compound": "C[C@]12CC[C@@H]3c4ccc(OC(=O)N(CCCl)CCCl)cc4CC[C@H]3[C@@H]1CC[C@@H]2OP(=O)(O)O", "values": [{"measurement": "parasite growth remaining, % of DMSO control (lower = more inhibition)", "setting": "[8]", "value": 97.1, "unit": "%"}, {"measurement": "growth, % of control", "setting": "[7]", "value": 47.6, "unit": "%"}, {"measurement": "outcome", "setting": "[1]", "value": "inactive"}, {"measurement": "outcome", "setting": "[2]", "value": "inactive"}, {"measurement": "outcome", "setting": "[4]", "value": "inactive"}, {"measurement": "outcome", "setting": "[3]", "value": "inactive"}]}]}
